According to the supplement of paper PMC10338343:
± gives the standard deviation. The full ranking holds about 3,000 sequences; the median of “pre-steady-state target cleavage rate” is about 0.0079, and the highest 2% start at about 0.2. Shown is part of a subset that was picked to be rich in the highest values.

test system: MILI (PIWIL2) piRISC loaded with piRNA #2 (26 nt); assay: pre-steady-state target cleavage rate (min^-1); MIWI and MILI are mouse PIWI proteins and EfPiwi is from a freshwater sponge; tags in brackets are library labels; higher = faster piRNA-guided slicing of the target; conditions: guide: piRNA #2 5'p-UUAGGUAACCCAGUAGAUCCAGAGGA; auxiliary factor: 500 nM mouse GTSF1
Procedure: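 Cleave-'n-Seq: a library of target RNAs (target site embedded in constant flanks, ACAGCATTCCGCGTTAGTGATATCCG... 5' flank; DNA-blocked outside the site) at 0.1 nM was incubated with 1 nM active mouse MILI or MIWI piRISC (synthetic 5'-monophosphorylated piRNA guide) with or without 500 nM mouse GTSF1 at 33 °C for 1 min to 16 h. Uncleaved targets were sequenced and normalised to non-target controls, and the pooled three trials were fitted to a burst-and-steady-state model to give the pre-steady-state cleavage rate (min^-1; k3 is constrained to at most 1e-4). Sequence is the target site only; target names encode pairing extent (gX:gY) and contiguous / 1-mismatch / 2-mismatch / bulge geometry. Fits with R² ≤ 0 are excluded.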

Row | Sequence | pre-steady-state target cleavage rate
1 | CUUAAGCUCUGGAUCUACUGGGUUCCCUAA | 0.0477 ± 0.017
2 | CUUAUCCUCUGGAUCUACUGGGUUUCCUAA | 0.252 ± 0.072
3 | CUUAAGGUCUGGCAUCUACUGGGUUACCUAA | 0.211 ± 0.069
4 | CUUAUCCUCUGGAUCUACUGGGUUCCCUAA | 0.321 ± 0.13
5 | CUUAACCUCUGGAUCUACUGGGUUUGCUAA | 0.305 ± 0.066
6 | CUUAAGGAAUGGAUCUACUGGGUUACCUAA | 0.0666 ± 0.015
7 | CUUAACCUCUGGAACUACUGGGUUACCUAA | 0.133 ± 0.03
8 | CUUAAGGUCUGCAUCUACUGGGUUACCAAA | 0.0157 ± 0.0062
9 | CUUAUCCUCUGGAUCUACUGGGUUACCUAA [g2:g26:cont:t1A] | 0.125 ± 0.023
10 | CUUAUCCUCUGGCAUCUACUGGGUUACCUAA | 2.56 ± 1.7
11 | CUUAAGGUCUGGAUGUACUGGGAUACCUAA | 0.0141 ± 0.01
12 | CUUAUCCUCUGGAUCUACUGGGUUUCCAAA | 0.134 ± 0.047
13 | CUUAAGGUCUGCAUCUACUGGGUAACCUAA | 0.00707 ± 0.006
14 | CUUAACCUCUGCAUGUACUGGGUUACCUAA | 0.117 ± 0.016
15 | CUUAACCUCUGCAUCUACUGGGUUACCUUA | 0.178 ± 0.048
16 | CUUAACCUCUGGAUUACUGGGUUACCUAA | 0.0792 ± 0.024
17 | CUUAUCCUCUGGUACUACUGGGUUACCUAA | 0.754 ± 0.23
18 | CUUAAGCUCUGGAUCUACAGGGUUACGUAA | 0.0394 ± 0.01
19 | CUUAACCUCUGGACUACUGGGUUACCUAA | 0.156 ± 0.037
20 | CUUAACCUCUCGGAUCUACUGGGUUACCUAA | 0.0634 ± 0.017
21 | CUUAUCCUCUGGAUGUACUGGGUUACCUAA | 0.108 ± 0.022
22 | CUUAAGGAGUAGGAUCUACUGGGUUACCUAA | 0.00494 ± 0.0041
23 | CUUAAGCUGUGGUUCUACUGGGUUACCUAA | 0.0437 ± 0.014

Row | Sequence | pre-steady-state target cleavage rate
24 | CUUAUCCUCUGGUUCUACUGCGUUACCUAA | 0.0261 ± 0.0078
25 | CUUAAGCUCUGUAUCUACUGGGUUACCUAA | 0.0444 ± 0.0099
26 | CUUAACCUUGGAUCUACUGGGUUACCUAA | 0.134 ± 0.041
27 | CUUAAGGACUGGAUCUACUGGGUAUACCUAA | 0.0248 ± 0.016
28 | CUUAACACUCUGGAUCUACUGGGUUACCUAA | 0.0824 ± 0.024
29 | CUUAUCCUCUAGGAUCUACUGGGUUACCUAA | 0.049 ± 0.012
30 | CUUAUCCUCUGGAACUACUGGGUUAGCUAA | 0.0654 ± 0.021
31 | CUUAUCCACUGGAUCUACUGGGUUUCCUAA | 0.123 ± 0.034
32 | CUUAAGCUCUGCAUCUACUGGGUUACGUAA | 0.0499 ± 0.016
33 | CUUAUCCUCUGGUUCUACUGGGUUACCUAA | 0.469 ± 0.1
34 | CUUAUCCUCUGGAUGUACUGGGUAACCUAA | 0.0198 ± 0.0082
35 | CUUAACCUCUGGAUCUAGUGGGAUACCUAA | 0.0146 ± 0.0055
36 | CUUAUCCUCUGGAUCUACUGGGUUACCUAC [g2:g26:cont:t1C] | 0.105 ± 0.014
37 | CUUAAGGACUGGAUCUACAGGGUUACCAAA | 0.0404 ± 0.0091
38 | CUUAACCUCUGGAUCUACUGGGUUACCAUAA | 0.13 ± 0.03
39 | CUUAAGCUCUGGAUCUACUGGGUUUCGUAA | 0.0193 ± 0.0086
40 | CUUAUACCUCUGGAUCUACUGGGUUACCUAA | 0.251 ± 0.058
41 | CUUAUCCUCUGGAACUACUGGGUAACCUAA | 0.0599 ± 0.022
42 | CUUAUCCUCUGGGAUCUACUGGGUUACCUAA | 0.137 ± 0.023
43 | CUUAAGGUCUGGAUCUAGUGGGUUACGUAA | 0.0114 ± 0.004
44 | CUUAUCCUCUGGAUCUACUGGGUUACCCUAA | 0.132 ± 0.049
45 | CUUAAGGAGACCUAGUACGGGUUACCUAA | < 0.0001
46 | CUUAUCCUCUGGAACUACUGGGUUACCAAA | 0.13 ± 0.044

Row | Sequence | pre-steady-state target cleavage rate
47 | CUUAACCUCUGGCUCUACUGGGUUACCUAA | 0.8 ± 0.2
48 | CUUAAGCUCUGGCAUCUACUGGGUUACCUAA | 0.453 ± 0.15
49 | CUUAUCCUCUGGAUCUACUGGGUUACCUCAA | 0.0973 ± 0.019
50 | CUUAUCCUCUGGUUCUUCUGGGUUACCUAA | 0.338 ± 0.088
51 | CUUAAGCUCAGGAUCAACUGGGUUACCUAA | 0.0432 ± 0.014
52 | CUUAUCCUCUGGUAUCUACUGGGUUACCUAA | 1.05 ± 0.33
53 | CUUAUCCUCUGGAUCAACUGGGUUACCUAA | 0.0659 ± 0.012
54 | CUUAAGCUCUGGAUCUUCUGGGUUUCCUAA | 0.0561 ± 0.017
55 | CUUAUCCUCUGGGUCUACUGGGUUACCUAA | 0.206 ± 0.035
56 | CUUAAGCUCUGGUUCUACUGGGUUUCCUAA | 0.219 ± 0.085
57 | CUUAUCCUCUGGAUCUACUGGGUUAGCUAA | 0.129 ± 0.025
58 | CUUAUCCUCUGGAUCUACUGGGUUACCAAA | 0.13 ± 0.023
59 | CUUAUCCUCUGGAUCUACUGGGUUAUCCUAA | 0.204 ± 0.046
60 | CUUAACCUCUGGAUCUACUGGGUUAGCUAA | 0.112 ± 0.022
61 | CUUAAGCUCUGGAGCUACUGGGUUACCUAA | 0.0783 ± 0.014
62 | CUUAACCUCUGGCAUCUACUGGGUUACCUAA | 2.04 ± 1.1
63 | CUUAUCCUCUCGAUCUACUGGGUUACCAAA | 0.13 ± 0.025
64 | CUUAUCCUCUGGAUCUACUGGGUAACCUAA | 0.0929 ± 0.021
65 | CUUAUCCUCUGGAUCUACUGGGUAUGCUAA | 0.092 ± 0.023
66 | CUUAUCCUCUGGAUCUUCUGGGUUUCCUAA | 0.258 ± 0.088
67 | CUUAACCACUGGAUCAACUGGGUUACCUAA | 0.0515 ± 0.014
68 | CUUAAGCUCUGGUUCUACUGGGUUACCUAA | 0.131 ± 0.027
69 | CUUAUCCUCUGGUUGUACUGGGUUACCUAA | 0.151 ± 0.031

Row | Sequence | pre-steady-state target cleavage rate
70 | CUUAACCUCUGGAUCUACUGGGUUUCGUAA | 0.128 ± 0.044
71 | CUUAACCUCUGGAUCUAUUGGGUUACCUAA | 0.0785 ± 0.023
72 | CUUAUCCUGUGGAUCUACUGGGUUACGUAA | 0.0102 ± 0.0038
73 | CUUAAGGACAGGAUCUACUGGGUUACCUAA | 0.0192 ± 0.013
74 | CUUAUCCUCUCCUUCUACUGGGUUACCUAA | 0.106 ± 0.023
75 | CUUAUCCUCUGGAUCUACUGGGGUUACCUAA | 0.0435 ± 0.012
76 | CUUAAGCUCAGGAUCUACUGGGUAACCUAA | 0.0259 ± 0.0088
77 | CUUAAGGACUGGAUCUACGGGGUUACCUAA | 0.0466 ± 0.013
78 | CUUAAGGAGACCUAGAUGACGGUUACCGAA | < 0.0001
79 | CUUAACCUCUGGAUCUACUGGGUUACCUUA | 0.111 ± 0.026
80 | CUUAUCCUCUGGAUCAACUGGGUUUCCUAA | 0.199 ± 0.072
81 | CUUAAGCUCUCGAUCUACUGGGUUACCUAA | 0.113 ± 0.019
82 | CUUAUCCUCUGCAUCUACUGGGAUACCUAA | 0.0522 ± 0.025
83 | CUUAUCCCUCUGGAUCUACUGGGUUACCUAA | 0.0911 ± 0.022
84 | CUUAUCCUCUGGCUCUACUGGGUUACCUAA | 1.12 ± 0.3
85 | CUUAACCUCUGGUUCUACUGGGUUACCAAA | 0.134 ± 0.037
86 | CUUAUCCUCUGGAUCUACUGGAUUACCUAA | 0.0307 ± 0.0083
87 | CUUAACCUCUGGUUCUACUGGGUUACCUUA | 0.3 ± 0.087
88 | CUUAUGCUCUGGAUCUACUGCGUUACCUAA | 0.0127 ± 0.0036
89 | CUUAAGCUCUGGUAUCUACUGGGUUACCUAA | 0.15 ± 0.038
90 | CUUAACCUCUGGAUCUUCUGGGUAACCUAA | 0.0414 ± 0.016
91 | CUUAUCCUCUGGAUCUAGUGGGUUUCCUAA | 0.055 ± 0.016
